Measured values as given in the antibiotic and cytotoxicity screens of Wong et al. (2023).
In all, about 39,000 compounds went through this assay and about 3,300 (8.5%) were called active. This is one part of a sample in which actives are shown more often than they occur.

System: HepG2
Assay: cytotoxicity call (relative viability < 0.9)
Conditions: 10 µM

| SMILES | cytotoxicity call |
| --- | --- |
| Cc1noc(C)c1S(=O)(=O)Nc1ccc2c(c1)CC(=O)N([C@H](C)CO)C[C@@H](C)[C@@H](CN(C)Cc1ccc(Oc3ccccc3)cc1)O2 | inactive |
| COc1ccc(CN(C)C[C@H]2OCCCC[C@H](C)Oc3ccc(NC(=O)Nc4ccc(C(F)(F)F)cc4)cc3C(=O)N([C@@H](C)CO)C[C@H]2C)cc1 | active |
| C[C@H](CO)N1C[C@H](C)[C@H](CN(C)C(=O)Nc2ccccc2)OCCCC[C@H](C)Oc2ccc(NS(=O)(=O)c3cccs3)cc2C1=O | inactive |
| O=C(C[C@@H]1CC[C@H](NC(=O)Nc2ccc3c(c2)OCO3)[C@@H](CO)O1)NCCCN1CCOCC1 | inactive |
| Cn1nccc1NC(=O)/C=C/C(=O)O | inactive |
| CCCNC(=O)N1C[C@H](C)[C@H](OC)CN(C)C(=O)c2cc(NS(=O)(=O)CC(F)(F)F)ccc2OC[C@@H]1C | inactive |
| C[C@@H]1CN([C@@H](C)CO)C(=O)c2cccc(NC(=O)Nc3ccccc3)c2O[C@H]1CN(C)Cc1ccc(-c2ccccc2)cc1 | inactive |
| COc1ccc(S(=O)(=O)Nc2ccc3c(c2)C(=O)N([C@@H](C)CO)C[C@H](C)[C@H](CN(C)C(=O)Nc2ccc(C(F)(F)F)cc2)OCCCC[C@H](C)O3)cc1 | inactive |
| COc1ccc([Si](C)(C)[C@@H]2[C@@H](CCn3cc([C@H](O)c4ccccc4)nn3)O[C@]3(C(=O)N(C)c4c(Br)cc(C)cc43)[C@H]2C)cc1 | inactive |
| C[C@H]1CCCCO[C@H](CN(C)CC2CCCCC2)[C@@H](C)CN([C@@H](C)CO)C(=O)c2cc(NC(=O)Cc3ccccc3)ccc2O1 | active |
| O=C(Nc1ccccc1)N1c2ccccc2CCc2ccccc21 | inactive |
| C[C@@H]1CN([C@@H](C)CO)C(=O)Cc2cc(NC(=O)Nc3ccccc3)ccc2O[C@H]1CN(C)Cc1ccc(-c2ccccc2)cc1 | active |
| COc1ccc(NC(=O)Nc2cccc3c2O[C@@H](CN(C)Cc2ccc(C(=O)Nc4ccccc4N)cc2)[C@H](C)CN([C@H](C)CO)C3=O)cc1 | inactive |
| C[C@@H]1CN([C@H](C)CO)C(=O)Cc2cc(NS(=O)(=O)c3cccs3)ccc2O[C@@H]1CN(C)Cc1ccc(Oc2ccccc2)cc1 | active |
| CC(C)NC(=O)N(C)C[C@@H]1Oc2ccc(NC(=O)Nc3ccc4c(c3)OCO4)cc2CC(=O)N([C@H](C)CO)C[C@H]1C | inactive |
| C[C@@H]1CCCCO[C@H](CN(C)C(=O)c2ccccc2)[C@@H](C)CN([C@H](C)CO)C(=O)c2cc(NC(=O)c3ccccc3)ccc2O1 | inactive |
| CCCCCCCCCCCCCCCc1cccc(OCC)c1C(=O)Nc1ccc(Cl)c(C(F)(F)F)c1 | inactive |
| CCS(=O)(=O)N1C[C@]2(C1)CN([C@H](CO)c1c2c2ccc(cc2n1C)OC)S(=O)(=O)c1ccccc1 | inactive |
| C[C@@H]1CN([C@H](C)CO)C(=O)c2cc(NC(=O)Nc3ccc4c(c3)OCO4)ccc2O[C@@H](C)CCCCO[C@@H]1CN(C)Cc1ccc(C(F)(F)F)cc1 | inactive |
| COc1ccc(NC(=O)N(C)C[C@@H]2Oc3ccc(NC(=O)C4CC4)cc3C(=O)N([C@H](C)CO)C[C@@H]2C)cc1 | inactive |
| C[C@H](CO)N1C[C@H](C)[C@H](CN(C)C(=O)Nc2ccc(F)cc2)OCCCC[C@H](C)Oc2ccc(NC(=O)NC3CCCCC3)cc2C1=O | inactive |

| SMILES | cytotoxicity call |
| --- | --- |
| COc1ccc(C[C@@H]2c3cc(OC)c(OC)cc3CC[N@+]2(C)CCC(=O)OCCCCCOC(=O)CC[N@@+]2(C)CCc3cc(OC)c(OC)cc3[C@H]2Cc2ccc(OC)c(OC)c2)cc1OC | active |
| Cc1ccc(S(=O)(=O)N(C)C[C@H]2OCCCC[C@H](C)Oc3ccc(NC(=O)c4ccccc4)cc3C(=O)N([C@@H](C)CO)C[C@H]2C)cc1 | inactive |
| O=C(O)C(O)C(O)C(OC1OC(CO)C(O)C(O)C1O)C(O)CO (stereo unspecified) | inactive |
| C[C@@H]1CCCCO[C@H](CN(C)C(=O)Nc2cccc3ccccc23)[C@H](C)CN([C@H](C)CO)C(=O)c2cc(NC(=O)C3CCCCC3)ccc2O1 | active |
| CC(=O)N1[C@H](Cn2cncn2)C[C@H]2CN(C(N)=O)CC[C@H]21 | inactive |
| Cn1cnc(CCNC(=O)C[C@H]2CC[C@@H]3[C@H](COC[C@@H](O)CN3C(=O)C3CC3)O2)c1 | inactive |
| C[C@H]1CCCCO[C@H](CN(C)Cc2ccc(C(=O)O)cc2)[C@@H](C)CN([C@@H](C)CO)C(=O)c2cc(NS(=O)(=O)c3ccc(F)cc3)ccc2O1 | inactive |
| O=C(CN1CCOCC1)N[C@H]1CC[C@@H](CCNC(=O)C2CCCCC2)O[C@@H]1CO | inactive |
| CN1C(=O)c2cc(NC(=O)C3CCCC3)ccc2OC[C@H]2O[C@@H](CC(=O)NCCc3ccncc3)CC[C@H]21 | inactive |
| c1cnc2nccn2c1 | inactive |
| COCC(=O)N1C[C@@H](C)[C@@H](OC)CN(C)C(=O)c2ccc(NC(=O)c3ccc(F)cc3)cc2OC[C@H]1C | inactive |
| C[C@@H]1CN([C@@H](C)CO)C(=O)c2cccc(NC(=O)Nc3ccc(F)cc3)c2O[C@H]1CN(C)Cc1ccc(Oc2ccccc2)cc1 | inactive |
| COc1ccc(S(=O)(=O)N(C)C[C@@H]2Oc3ncc(C#Cc4ccccc4)cc3C(=O)N([C@H](C)CO)C[C@@H]2C)cc1 | inactive |
| C[C@H](CO)N1C[C@H](C)[C@H](CN(C)S(=O)(=O)c2cn(C)cn2)Oc2ncc(C#Cc3ccccc3)cc2C1=O | inactive |
| COc1ccccc1S(=O)(=O)N(C)C[C@@H]1Oc2cc(C#CCC(C)C)ccc2S(=O)(=O)N([C@H](C)CO)C[C@H]1C | inactive |
| COc1ccc(NC(=O)Nc2ccc3c(c2)C(=O)N([C@H](C)CO)C[C@H](C)[C@@H](CN(C)S(=O)(=O)c2ccccc2)OCCCC[C@@H](C)O3)cc1 | inactive |
| COc1cccc(S(=O)(=O)N2C[C@@H](O)COC[C@@H]3O[C@@H](CC(=O)N4CCN(C)CC4)CC[C@H]32)c1 | inactive |
| C[C@H]1CN([C@@H](C)CO)C(=O)c2cc(C#CC3(O)CCCC3)cnc2O[C@H]1CN(C)S(=O)(=O)c1cccc(F)c1 | inactive |
| COc1ccc(CN(C)C[C@H]2OCCCC[C@@H](C)Oc3ccc(NS(=O)(=O)c4ccc(Cl)cc4)cc3C(=O)N([C@@H](C)CO)C[C@H]2C)cc1 | active |
| C[C@@H]1CN([C@H](C)CO)C(=O)c2ccccc2-c2ccccc2CO[C@H]1CN(C)C(=O)Nc1ccc(-c2ccccc2)cc1 | active |
| Cc1cc(C(=O)N2CCNC(=O)C2(C)C)no1 | inactive |

| SMILES | cytotoxicity call |
| --- | --- |
| C[C@@H]1CN([C@H](C)CO)C(=O)c2cccc(NS(=O)(=O)c3cccs3)c2O[C@H]1CN(C)Cc1ccc(-c2ccccc2)cc1 | inactive |
| COc1ccc(CN(C)C[C@H]2OCCCC[C@@H](C)Oc3ccc(NC(=O)Nc4ccc(C(F)(F)F)cc4)cc3C(=O)N([C@H](C)CO)C[C@@H]2C)cc1 | active |
| O=C(C[C@H]1C=C[C@H](NC(=O)Cc2ccccn2)[C@@H](CO)O1)NCCc1ccncc1 | inactive |
| COc1ccc(cc1)CN1C[C@]2(CN(C2)S(=O)(=O)c2cn(cn2)C)c2c([nH]c3cc(ccc23)OC)[C@H]1CO | inactive |
| C[C@H]1CCCCO[C@H](CN(C)Cc2ccc(Cl)c(Cl)c2)[C@@H](C)CN([C@@H](C)CO)C(=O)c2cc(NC(=O)Nc3ccccc3)ccc2O1 | inactive |
| C[C@H]1CN([C@@H](C)CO)C(=O)c2cc(-c3ccncc3)cnc2O[C@@H]1CN(C)S(=O)(=O)c1ccc(F)cc1 | inactive |
| C[C@@H]1CN([C@@H](C)CO)S(=O)(=O)c2ccc(-c3cncnc3)cc2O[C@@H]1CN(C)C(=O)Cc1ccncc1 | inactive |
| COC(=O)Nc1nc2cc(C(=O)c3ccccc3)ccc2[nH]1 | active |
| Cc1ccc(S(=O)(=O)N(C)C[C@@H]2Oc3ccc(NC(=O)C4CC4)cc3C(=O)N([C@@H](C)CO)C[C@H]2C)cc1 | active |
| C[C@H](CO)N1C[C@H](C)[C@@H](CN(C)Cc2ccc(-c3ccccc3)cc2)Oc2ccc(NC(=O)Nc3ccc(F)cc3)cc2C1=O | inactive |
| C[C@H](CO)N1C[C@H](C)[C@H](CN(C)C(=O)Nc2ccc(C(F)(F)F)cc2)OCCCC[C@H](C)Oc2ccc(NC(=O)Nc3ccc(C(F)(F)F)cc3)cc2C1=O | inactive |
| C[C@@H]1CCCCO[C@H](CN(C)Cc2ccncc2)[C@H](C)CN([C@H](C)CO)C(=O)c2cc(NC(=O)Nc3ccc(C(F)(F)F)cc3)ccc2O1 | active |
| Cc1noc(C)c1S(=O)(=O)N(C)C[C@H]1Oc2ccc(NS(C)(=O)=O)cc2CC(=O)N([C@@H](C)CO)C[C@@H]1C | inactive |
| C[C@@H]1CN([C@@H](C)CO)C(=O)CCCn2nncc2CO[C@H]1CN(C)C(=O)Nc1ccc(C(F)(F)F)cc1 | inactive |
| C[C@H](CO)N1C[C@H](C)[C@@H](CN(C)Cc2ccc(C(=O)Nc3ccccc3N)cc2)Oc2ccc(NC(=O)Nc3ccc4c(c3)OCO4)cc2CC1=O | inactive |
| C[C@@H]1CN([C@@H](C)CO)C(=O)Cc2cc(NC(=O)Cc3ccccc3)ccc2O[C@H]1CN(C)Cc1ccc(-c2ccccc2)cc1 | inactive |
| C[C@@H]1CN([C@H](C)CO)C(=O)c2cccc(NS(C)(=O)=O)c2O[C@H]1CN(C)C(=O)Nc1ccc2c(c1)OCO2 | inactive |
| COc1cc(C(=O)OCCN2CCN(CCOC(=O)c3cc(OC)c(OC)c(OC)c3)CC2)cc(OC)c1OC | inactive |
| O=C(C[C@@H]1CC[C@@H]2[C@H](COC[C@H](O)CN2C(=O)Nc2cccc(Cl)c2)O1)NCCCN1CCOCC1 | inactive |
